In PubChem BioAssay (Tox21):
Values joined by “and” are separate entries in the source; they are usually repeats but may differ in a detail not shown here. Identical values can stand only once. Records with an inconclusive call do not appear. Where a call stands in place of a potency, no number is given. Some structures have more than one record in an assay (separate samples or runs), and their calls can disagree. Active and inactive are the calls of the source. Calls follow the shape of the dose curve; as a rule, active = well fitted curve in the direction sought with a large enough effect in the repeat runs; inconclusive = weak or mixed curves; inactive = no such curve, though single readings can be large; an effect the other way counts as inactive or inconclusive.

experiment: qHTS assay for small molecule disruptors of the mitochondrial membrane potential (AID 720635); conditions: HepG2 mitochondrial membrane potential, Mito-MPS dye ratio; series mostly up to 83.2 µM; ratio activity, negative = MMP loss: at the top concentration; also: potency is read from the fitted curve at half-maximal effect
Outline: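 HepG2 cells (2,000/well) attached overnight at 37C, then took compound for 1 hr at 37C, 5% CO2. Mito-MPS dye was added for 30 min; fluorescence was read at 490/535 nm (monomers) and 540/590 nm (aggregates).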

Row | Structure (SMILES) | ratio activity, negative = MMP loss | Potency
1 | CNCC(O)c1ccc(O)cc1 (centres undefined) | 26.7% [at 39.1 µM] (inactive) | –
2 | Clc1cnc(Oc2ccc(Oc3ncc(Cl)cc3Cl)cc2)c(Cl)c1 | – | 10.7 µM (active) and 48.6 µM (active)
3 | COC(C)(C)CCCC(C)C/C=C/C(C)=C/C(=O)OC(C)C (centres undefined) | – | inactive and 21.3 µM (active)
4 | COc1nc(NC(C)C)nc(NC(C)C)n1 | – | inactive
5 | CN(C)C(=O)Nc1cccc(C(F)(F)F)c1 | – | inactive
6 | Nc1nc(N)nc(NC2CC2)n1 | – | inactive
7 | Nc1ccc([As](=O)(O)O)cc1 | 37.9% (inactive) | –
8 | CCOP(=S)(OCC)Oc1ccc([N+](=O)[O-])cc1 | – | 55.1 µM (active) and inactive
9 | CC(=O)C1CCOC1=O (centres undefined) | 14.2% [at 95.3 µM] (inactive) | –
10 | Cc1ccc(N)cc1 | – | inactive
11 | Cl/C=C/Cl | – | inactive
12 | Nc1cccc(Cl)c1 | – | inactive
13 | CCOP(=S)(OCC)Oc1cc(C)nc(C(C)C)n1 | – | inactive and 30.6 µM (active)
14 | O=C(O)COc1ccccc1 | – | inactive
15 | Cc1cccc(C)c1NC(=O)CN1CCCC1=O | – | inactive
16 | CCCCC(CC)C(=O)Cl (centres undefined) | – | inactive
17 | ClCCOCCCl | – | inactive
18 | COS(=O)(=O)OC | – | inactive
19 | FC(F)(F)c1ccc(Cl)cc1 | – | inactive
20 | CCSC(=O)N1CCCCCC1 | -16.7% (inactive) | –
21 | CCOC(=O)CC(SP(=O)(OC)OC)C(=O)OCC (centres undefined) | – | inactive
22 | CC(C)c1cccc(C(C)C)c1O | – | 54.3 µM (active) and 61.1 µM (active)
23 | Cc1cc(O)ccc1Cl | – | 10.6 µM (active) and 49.4 µM (active) and 27.3 µM (active)
24 | O=C(O)CCCc1ccc(N(CCCl)CCCl)cc1 | – | inactive
25 | O=[N+]([O-])c1ccc(Cl)cc1 | -12.7% (inactive) | –
26 | CN(C)C(=O)C(c1ccccc1)c1ccccc1 | – | inactive
27 | Nc1cc(Cl)cc(Cl)c1 | – | inactive

experiment: qHTS assay to test for compound auto fluorescence at 590 nm (red) in HepG2 cells (AID 720674); conditions: HepG2 autofluorescence, red 540/590 nm, 1 h; series mostly up to 91.3 µM; fluorescence, relative to Rose Bengal: at the top concentration
Outline: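 Rose Bengal sodium served as the red fluorophore standard. HepG2 monolayers (overnight attachment, MEM with 10% FBS) were exposed to test compounds for 1 hr at 37 C and read at Ex 540/Em 590 nm.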

Row | Structure (SMILES) | outcome | fluorescence, relative to Rose Bengal
28 | CNCC(O)c1ccc(O)cc1 (centres undefined) | inactive | –
29 | Clc1cnc(Oc2ccc(Oc3ncc(Cl)cc3Cl)cc2)c(Cl)c1 | inactive | –
30 | COC(C)(C)CCCC(C)C/C=C/C(C)=C/C(=O)OC(C)C (centres undefined) | inactive | –
31 | COc1nc(NC(C)C)nc(NC(C)C)n1 | inactive | –
32 | CN(C)C(=O)Nc1cccc(C(F)(F)F)c1 | inactive | –
33 | Nc1nc(N)nc(NC2CC2)n1 | inactive | –
34 | Nc1ccc([As](=O)(O)O)cc1 | inactive | –
35 | CCOP(=S)(OCC)Oc1ccc([N+](=O)[O-])cc1 | inactive | –
36 | CCCOC(=O)c1ccccc1C(=O)OCCC | inactive | –
37 | CC(=O)C1CCOC1=O (centres undefined) | – | -0.0656% [at 95.7 µM] (inactive)
38 | CC[N+](=O)[O-] | inactive | –
39 | Cc1ccc(N)cc1 | inactive | –
40 | Cl/C=C/Cl | inactive | –
41 | Nc1cccc(Cl)c1 | inactive | –
42 | CCOP(=S)(OCC)Oc1cc(C)nc(C(C)C)n1 | inactive | –
43 | O=C(O)COc1ccccc1 | inactive | –

Row | Structure (SMILES) | outcome | fluorescence, relative to Rose Bengal
44 | Cc1cccc(C)c1NC(=O)CN1CCCC1=O | inactive | –
45 | Nc1ncc([N+](=O)[O-])s1 | inactive | –
46 | CCCCC(CC)C(=O)Cl (centres undefined) | inactive | –
47 | ClCCOCCCl | inactive | –
48 | COS(=O)(=O)OC | inactive | –
49 | FC(F)(F)c1ccc(Cl)cc1 | inactive | –
50 | CCSC(=O)N1CCCCCC1 | inactive | –
51 | Cc1cccc(N)c1C | inactive | –
52 | CCOC(=O)CC(SP(=O)(OC)OC)C(=O)OCC (centres undefined) | inactive | –
53 | CC(C)c1cccc(C(C)C)c1O | inactive | –
54 | Cc1cc(O)ccc1Cl | inactive | –
55 | O=C(O)CCCc1ccc(N(CCCl)CCCl)cc1 | inactive | –
56 | O=[N+]([O-])c1ccc(Cl)cc1 | inactive | –
57 | CN(C)C(=O)C(c1ccccc1)c1ccccc1 | inactive | –
58 | Nc1cc(Cl)cc(Cl)c1 | inactive | –

experiment: qHTS assay to test for compound auto fluorescence at 535 nm (green) in HepG2 cells (AID 720675); conditions: green autofluorescence 485/535 nm, 1 h; series mostly up to 91.3 µM; fluorescence, % of fluorescein control: at the top concentration

Row | Structure (SMILES) | outcome | fluorescence, % of fluorescein control
59 | CNCC(O)c1ccc(O)cc1 (centres undefined) | inactive | –
60 | Clc1cnc(Oc2ccc(Oc3ncc(Cl)cc3Cl)cc2)c(Cl)c1 | inactive | –
61 | COC(C)(C)CCCC(C)C/C=C/C(C)=C/C(=O)OC(C)C (centres undefined) | inactive | –
62 | COc1nc(NC(C)C)nc(NC(C)C)n1 | inactive | –
63 | CN(C)C(=O)Nc1cccc(C(F)(F)F)c1 | inactive | –
64 | Nc1nc(N)nc(NC2CC2)n1 | inactive | –
65 | Nc1ccc([As](=O)(O)O)cc1 | inactive | –
66 | CCOP(=S)(OCC)Oc1ccc([N+](=O)[O-])cc1 | inactive | –
67 | CCCOC(=O)c1ccccc1C(=O)OCCC | inactive | –
68 | CC(=O)C1CCOC1=O (centres undefined) | – | -0.177% [at 95.7 µM] (inactive)
69 | CC[N+](=O)[O-] | inactive | –
70 | Cc1ccc(N)cc1 | inactive | –
71 | Cl/C=C/Cl | inactive | –
72 | Nc1cccc(Cl)c1 | inactive | –
73 | CCOP(=S)(OCC)Oc1cc(C)nc(C(C)C)n1 | inactive | –
74 | O=C(O)COc1ccccc1 | inactive | –

Row | Structure (SMILES) | outcome | fluorescence, % of fluorescein control
75 | Cc1cccc(C)c1NC(=O)CN1CCCC1=O | inactive | –
76 | Nc1ncc([N+](=O)[O-])s1 | inactive | –
77 | CCCCC(CC)C(=O)Cl (centres undefined) | inactive | –
78 | ClCCOCCCl | inactive | –
79 | COS(=O)(=O)OC | inactive | –
80 | FC(F)(F)c1ccc(Cl)cc1 | inactive | –
81 | CCSC(=O)N1CCCCCC1 | inactive | –
82 | Cc1cccc(N)c1C | inactive | –
83 | CCOC(=O)CC(SP(=O)(OC)OC)C(=O)OCC (centres undefined) | inactive | –
84 | CC(C)c1cccc(C(C)C)c1O | inactive | –
85 | Cc1cc(O)ccc1Cl | inactive | –
86 | O=C(O)CCCc1ccc(N(CCCl)CCCl)cc1 | inactive | –
87 | O=[N+]([O-])c1ccc(Cl)cc1 | inactive | –
88 | CN(C)C(=O)C(c1ccccc1)c1ccccc1 | inactive | –
89 | Nc1cc(Cl)cc(Cl)c1 | inactive | –
